The values that follow come from ChEMBL document CHEMBL3988442, “University of Dundee, Small-Polar-MMV Screening Library” (2021).

Holding throughout (parameters): scale not given: direction of the effect not stated beside the values
The target in experiment [1] is Protein translocase subunit SecA (Escherichia coli (strain K12)) (UniProt P10408). Put plainly: Assay to Identify E. coli SecA ATPase Inhibitors. It counts as functional. The note with it: 30 µM.
Experiment [2] concerns the target T1, Ubiquitin-activating enzyme e1, putative (Leishmania donovani (strain BPK282A1)) (UniProt E9BSI1).
T1 sequence (whole entry): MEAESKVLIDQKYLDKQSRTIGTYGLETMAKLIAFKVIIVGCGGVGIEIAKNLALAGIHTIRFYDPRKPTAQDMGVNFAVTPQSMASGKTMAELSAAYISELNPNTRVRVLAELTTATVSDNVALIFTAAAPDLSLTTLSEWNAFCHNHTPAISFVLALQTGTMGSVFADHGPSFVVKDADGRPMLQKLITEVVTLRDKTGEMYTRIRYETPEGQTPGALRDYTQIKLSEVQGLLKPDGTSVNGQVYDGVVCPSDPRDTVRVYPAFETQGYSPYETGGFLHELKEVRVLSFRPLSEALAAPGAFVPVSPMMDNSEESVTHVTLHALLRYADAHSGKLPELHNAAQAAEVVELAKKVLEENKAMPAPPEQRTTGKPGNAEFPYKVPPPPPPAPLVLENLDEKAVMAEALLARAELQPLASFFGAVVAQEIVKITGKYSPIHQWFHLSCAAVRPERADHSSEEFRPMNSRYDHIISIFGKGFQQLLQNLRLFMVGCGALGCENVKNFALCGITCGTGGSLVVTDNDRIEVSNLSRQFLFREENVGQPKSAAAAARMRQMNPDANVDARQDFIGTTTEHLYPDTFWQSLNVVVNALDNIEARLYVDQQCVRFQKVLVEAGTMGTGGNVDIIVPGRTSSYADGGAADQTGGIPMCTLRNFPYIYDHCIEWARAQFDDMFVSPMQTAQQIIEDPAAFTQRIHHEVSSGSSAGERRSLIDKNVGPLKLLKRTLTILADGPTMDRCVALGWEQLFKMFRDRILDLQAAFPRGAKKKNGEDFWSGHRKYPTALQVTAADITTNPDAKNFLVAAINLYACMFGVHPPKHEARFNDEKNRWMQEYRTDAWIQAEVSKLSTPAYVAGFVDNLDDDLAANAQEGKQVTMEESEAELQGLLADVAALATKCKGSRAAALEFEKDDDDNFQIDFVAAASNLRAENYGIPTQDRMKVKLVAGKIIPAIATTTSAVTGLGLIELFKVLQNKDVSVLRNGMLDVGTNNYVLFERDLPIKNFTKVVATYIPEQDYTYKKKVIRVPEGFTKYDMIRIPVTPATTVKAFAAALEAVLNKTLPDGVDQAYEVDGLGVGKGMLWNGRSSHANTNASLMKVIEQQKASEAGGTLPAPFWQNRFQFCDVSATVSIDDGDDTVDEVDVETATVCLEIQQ
Description: Leishmania donovani Ubiquitin Activating Enzyme (LdE1). Format: functional. The note with it: 30 µM.

Experiment [3] concerns the target Sialic acid-binding Ig-like lectin 9 (Homo sapiens) (UniProt Q9Y336). Put plainly: Hs-Siglec9 ALPHAscreen SOP 20170721. Particulars: 10 µM. For orientation: In Alpha technology, singlet oxygen from a donor bead excites a nearby acceptor bead.
A further experiment has as its system Trypanosoma cruzi. Description: Trypanosoma cruzi phosphomannomutase and mannose-1-phosphate guanylyltransferase assay. Format: functional. Particulars: 10 µM.
For experiment [4], the target named is T2, Arginase-2, mitochondrial (Homo sapiens) (UniProt P78540).
T2 sequence (whole entry): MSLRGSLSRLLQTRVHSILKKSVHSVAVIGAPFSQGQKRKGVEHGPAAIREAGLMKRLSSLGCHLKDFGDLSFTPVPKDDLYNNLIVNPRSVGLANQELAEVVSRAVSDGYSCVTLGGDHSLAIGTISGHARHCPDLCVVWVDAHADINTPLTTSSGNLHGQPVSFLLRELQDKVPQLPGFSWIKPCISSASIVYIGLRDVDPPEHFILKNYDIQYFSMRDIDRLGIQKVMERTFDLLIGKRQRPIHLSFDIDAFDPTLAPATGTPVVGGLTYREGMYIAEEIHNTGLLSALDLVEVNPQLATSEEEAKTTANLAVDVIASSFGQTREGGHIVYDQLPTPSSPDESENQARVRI
Put plainly: in vitro enzyme assay to detect the production of urea directly proportional to the activity of Arginase II. Further: in the data most compounds retested in dose-response had high values. It counts as functional. The note with it: 33.3 µM.

For experiment [5], the target named is T3, Proteasome subunit beta (Trypanosoma cruzi) (UniProt O96673).
T3 sequence (whole entry): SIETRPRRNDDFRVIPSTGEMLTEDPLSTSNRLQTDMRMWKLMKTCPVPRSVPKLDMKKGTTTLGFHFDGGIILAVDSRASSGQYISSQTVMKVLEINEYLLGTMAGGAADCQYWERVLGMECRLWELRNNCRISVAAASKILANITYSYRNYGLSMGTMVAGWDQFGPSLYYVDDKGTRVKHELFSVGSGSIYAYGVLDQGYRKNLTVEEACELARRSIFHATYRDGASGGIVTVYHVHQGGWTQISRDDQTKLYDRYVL
Description: Trypanosoma cruzi proteasome chymotrypsin-like activity (TcProtChymo) assay. Further: in the data most compounds retested in dose-response had high values. Format: functional. Particulars: 9.37 µM.

The species entered for a further experiment is Homo sapiens. Put plainly: To identify inhibition of the IFN signalling (Jak-Stat) pathway via expression of an eGFP reporter gene under the control of an IFN-stimulated response element (ISRE) containing MxA promoter. It counts as functional. The note with it: 30 µM. In general terms: Reporter assays use an easily measured gene product as a stand-in for the process of interest.

The target of experiment [6] is T4, Tyrosyl-tRNA synthetase, putative (Trypanosoma cruzi (strain CL Brener)) (UniProt Q4DSP6).
T4 sequence (whole entry): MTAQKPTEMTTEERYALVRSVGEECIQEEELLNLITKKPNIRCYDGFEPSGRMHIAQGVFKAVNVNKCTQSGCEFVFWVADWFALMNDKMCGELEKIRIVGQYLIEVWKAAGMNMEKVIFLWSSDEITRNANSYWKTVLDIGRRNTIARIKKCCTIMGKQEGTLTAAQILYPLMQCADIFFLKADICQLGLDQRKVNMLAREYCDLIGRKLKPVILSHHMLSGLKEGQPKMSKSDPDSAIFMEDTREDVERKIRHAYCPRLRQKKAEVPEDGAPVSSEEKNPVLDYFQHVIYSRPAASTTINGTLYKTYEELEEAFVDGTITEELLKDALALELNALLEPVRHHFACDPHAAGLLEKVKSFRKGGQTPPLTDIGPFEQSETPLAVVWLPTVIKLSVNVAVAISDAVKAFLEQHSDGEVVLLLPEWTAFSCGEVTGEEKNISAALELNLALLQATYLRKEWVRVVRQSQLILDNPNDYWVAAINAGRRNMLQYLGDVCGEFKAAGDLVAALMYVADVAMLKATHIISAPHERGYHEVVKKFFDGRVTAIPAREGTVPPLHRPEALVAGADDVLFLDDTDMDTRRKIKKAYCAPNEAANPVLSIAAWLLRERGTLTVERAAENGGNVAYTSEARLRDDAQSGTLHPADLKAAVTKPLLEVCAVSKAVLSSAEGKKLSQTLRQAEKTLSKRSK
Description: Trypanosoma cruzi tyrosyl tRNA synthetase (TcYRS) _High Tyrosine SOP. Further: in the data most compounds retested in dose-response had high values. Format: functional. The note with it: 30 µM.

The target of experiment [7] is T4, Tyrosyl-tRNA synthetase, putative (Trypanosoma cruzi (strain CL Brener)). Description: Trypanosoma cruzi tyrosyl tRNA synthetase (TcYRS) SOP. Format: functional. Particulars: 30 µM.
Experiment [8] concerns the target Chromo domain-containing protein 1 (Saccharomyces cerevisiae (strain ATCC 204508 / S288c) (Baker's yeast)) (UniProt P32657). Put plainly: ScCHD-1 Enzyme Inhibition Assay. Further: in the data most compounds retested in dose-response had high values. Format: functional. The note with it: 30 µM.

For some assays here: Measured potencies and affinities stand elsewhere.

Chromo domain-containing protein 1 (Saccharomyces cerevisiae (strain ATCC 204508 / S288c) (Baker's yeast)), sequence (P32657 whole entry, the tested form may be a part): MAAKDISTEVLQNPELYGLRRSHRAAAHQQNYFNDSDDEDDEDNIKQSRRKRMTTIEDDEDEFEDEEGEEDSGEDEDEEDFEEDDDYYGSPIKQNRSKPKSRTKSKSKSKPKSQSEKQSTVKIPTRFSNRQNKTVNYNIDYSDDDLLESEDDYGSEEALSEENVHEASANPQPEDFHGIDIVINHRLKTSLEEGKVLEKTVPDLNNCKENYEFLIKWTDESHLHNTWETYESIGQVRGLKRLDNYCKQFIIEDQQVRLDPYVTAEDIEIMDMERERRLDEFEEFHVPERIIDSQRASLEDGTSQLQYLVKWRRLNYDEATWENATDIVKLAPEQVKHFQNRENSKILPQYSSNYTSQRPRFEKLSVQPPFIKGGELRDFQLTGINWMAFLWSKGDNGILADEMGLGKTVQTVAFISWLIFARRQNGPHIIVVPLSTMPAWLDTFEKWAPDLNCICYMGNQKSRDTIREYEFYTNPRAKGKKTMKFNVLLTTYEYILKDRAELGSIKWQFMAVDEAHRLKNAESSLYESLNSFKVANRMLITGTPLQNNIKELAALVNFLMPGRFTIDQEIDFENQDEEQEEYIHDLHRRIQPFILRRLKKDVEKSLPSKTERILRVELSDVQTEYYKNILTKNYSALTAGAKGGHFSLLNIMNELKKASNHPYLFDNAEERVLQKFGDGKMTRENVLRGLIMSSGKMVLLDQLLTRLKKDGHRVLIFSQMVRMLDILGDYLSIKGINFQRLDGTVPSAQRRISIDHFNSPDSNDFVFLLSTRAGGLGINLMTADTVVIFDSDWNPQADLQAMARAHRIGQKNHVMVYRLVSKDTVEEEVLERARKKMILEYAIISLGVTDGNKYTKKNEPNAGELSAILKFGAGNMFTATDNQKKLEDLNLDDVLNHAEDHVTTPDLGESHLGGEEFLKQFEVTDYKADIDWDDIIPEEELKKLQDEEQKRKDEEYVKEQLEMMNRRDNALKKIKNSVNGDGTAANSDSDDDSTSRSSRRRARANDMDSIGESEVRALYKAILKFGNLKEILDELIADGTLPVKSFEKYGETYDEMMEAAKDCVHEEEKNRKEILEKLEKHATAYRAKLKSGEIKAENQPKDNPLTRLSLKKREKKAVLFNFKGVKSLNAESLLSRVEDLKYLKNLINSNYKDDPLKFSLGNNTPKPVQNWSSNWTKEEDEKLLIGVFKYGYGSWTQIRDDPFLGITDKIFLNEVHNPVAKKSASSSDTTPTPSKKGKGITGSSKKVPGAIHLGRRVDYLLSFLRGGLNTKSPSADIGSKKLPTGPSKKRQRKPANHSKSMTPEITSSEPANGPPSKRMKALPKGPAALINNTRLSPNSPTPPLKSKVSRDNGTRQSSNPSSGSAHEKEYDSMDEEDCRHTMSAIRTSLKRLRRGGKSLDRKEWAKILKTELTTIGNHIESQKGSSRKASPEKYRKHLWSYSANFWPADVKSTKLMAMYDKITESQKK
Sialic acid-binding Ig-like lectin 9 (Homo sapiens), sequence (Q9Y336 whole entry): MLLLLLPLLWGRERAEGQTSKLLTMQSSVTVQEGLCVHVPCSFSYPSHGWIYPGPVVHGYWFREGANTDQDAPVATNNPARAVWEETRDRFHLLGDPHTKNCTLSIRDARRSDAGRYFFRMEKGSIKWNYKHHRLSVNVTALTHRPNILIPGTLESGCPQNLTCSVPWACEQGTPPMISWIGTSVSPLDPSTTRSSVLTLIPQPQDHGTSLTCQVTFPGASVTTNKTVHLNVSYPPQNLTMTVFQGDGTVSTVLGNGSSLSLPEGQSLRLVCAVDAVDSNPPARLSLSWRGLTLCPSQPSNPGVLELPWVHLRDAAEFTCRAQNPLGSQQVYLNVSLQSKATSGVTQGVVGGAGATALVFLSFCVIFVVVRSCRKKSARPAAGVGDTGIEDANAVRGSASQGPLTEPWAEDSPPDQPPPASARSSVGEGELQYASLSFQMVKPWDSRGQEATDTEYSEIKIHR
Protein translocase subunit SecA (Escherichia coli (strain K12)), sequence (P10408 whole entry): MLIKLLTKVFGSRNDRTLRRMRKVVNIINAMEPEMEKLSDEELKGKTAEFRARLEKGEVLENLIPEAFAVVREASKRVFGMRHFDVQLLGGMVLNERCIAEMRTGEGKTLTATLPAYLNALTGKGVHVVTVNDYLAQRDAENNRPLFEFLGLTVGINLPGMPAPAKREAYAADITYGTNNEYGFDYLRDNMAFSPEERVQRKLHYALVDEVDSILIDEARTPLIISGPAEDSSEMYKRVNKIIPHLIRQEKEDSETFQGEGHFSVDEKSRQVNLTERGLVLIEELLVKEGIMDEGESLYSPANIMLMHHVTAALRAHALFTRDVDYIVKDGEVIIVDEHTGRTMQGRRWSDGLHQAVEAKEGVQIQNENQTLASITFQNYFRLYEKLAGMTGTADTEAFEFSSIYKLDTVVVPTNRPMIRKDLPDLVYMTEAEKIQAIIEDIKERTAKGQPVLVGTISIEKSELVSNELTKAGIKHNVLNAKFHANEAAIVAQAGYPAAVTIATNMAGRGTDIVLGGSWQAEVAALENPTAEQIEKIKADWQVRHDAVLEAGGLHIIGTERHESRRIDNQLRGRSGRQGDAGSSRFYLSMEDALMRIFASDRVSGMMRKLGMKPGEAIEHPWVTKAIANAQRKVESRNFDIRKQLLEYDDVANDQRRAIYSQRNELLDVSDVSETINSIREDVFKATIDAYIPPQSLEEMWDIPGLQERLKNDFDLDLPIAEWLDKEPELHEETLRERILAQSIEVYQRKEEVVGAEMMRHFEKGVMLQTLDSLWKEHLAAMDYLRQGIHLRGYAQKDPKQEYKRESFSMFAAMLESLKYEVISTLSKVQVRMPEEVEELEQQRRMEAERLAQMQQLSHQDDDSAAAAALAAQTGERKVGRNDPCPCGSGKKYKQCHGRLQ

In the case of `Cn1ncc(NCc2cc(F)cc(F)c2)c(Cl)c1=O`, the Percent Effect in experiment [1] is -3.8%; in [2], 13.3%; in experiment [3], -5.81%; in the experiment on Trypanosoma cruzi, -3.01%; in experiment [4] it was -10.6%; in [5], 7.55%. Moreover, the Percent Effect in the experiment listed under Homo sapiens is 37.7%; in experiment [6], 4.74%; in [7], 10.3%; in experiment [8], -11.4%.

Regarding `COc1cc(S(=O)(=O)N2CCc3ccc(F)cc32)cc(C(=O)O)c1OC`, the Percent Effect in [1] was -7.45%; in experiment [2] it was 10.7%; in experiment [3] it was 12.6%; with Trypanosoma cruzi it was -1.21%; in [4] it was 0%; in experiment [5], 6.02%. Besides, the Percent Effect was 4.5% in the experiment filed under Homo sapiens, -3.68% in experiment [6], -5.13% in [7] and -15.2% in experiment [8].

Turning to `Cc1nn(-c2ccccc2)c(C)c1CNC1CCc2ncnn2C1` (stereo not given), the Percent Effect in [1] was -0.655%; in [2] it was 10.3%; in experiment [3], 7.05%; with Trypanosoma cruzi it was 4.79%; in [4] it was 8.2%; in experiment [5], 7.93%. Moreover, the Percent Effect was -12.2% in the experiment listed under Homo sapiens, 7.18% in [6], 22.9% in [7] and -3.12% in experiment [8].

With `Cc1ncc(S(C)(=O)=O)c(C2CCCNC2)n1` (stereo not given), the Percent Effect in [1] was -0.171%; in experiment [2], 2.7%; in [3], 5.3%; with Trypanosoma cruzi, -2.81%; in experiment [4] it was 1.75%; in [5], 8.39%. Also, the Percent Effect amounted to 18.1% in the experiment filed under Homo sapiens, 6.92% in [6], 12.2% in [7] and 111% in [8].

For `O=C(NCC1CCSCC1)N(CCCO)C1CCc2ccccc21` (stereo not given), the Percent Effect is -1.28% in experiment [1]; 8% in experiment [2]; -4.32% in experiment [3]; -4.02% in the experiment on Trypanosoma cruzi; -3.1% in [4]; 9.92% in experiment [5]. For the same compound, the Percent Effect was 11% in the experiment listed under Homo sapiens, -0.526% in [6], 0% in [7] and -14.3% in experiment [8].

In the case of `Cc1cc(C2CCCN(C(=O)c3c(C)nn4cccnc34)C2)n[nH]1` (stereo not given), the Percent Effect is -3.7% in experiment [1]; 8% in experiment [2]; 6.1% in experiment [3]; -2.21% with Trypanosoma cruzi; 0.444% in experiment [4]; 6.7% in experiment [5]. Further, the Percent Effect in the experiment listed under Homo sapiens was 9.89%; in experiment [6] it was 2.63%; in [7] it was 5.13%; in experiment [8], -4.49%.

For the compound `CC(C)=CCN1CCC(c2nccn2Cc2cscn2)CC1`, the Percent Effect in [1] was -6.89%; in experiment [2], 5.41%; in experiment [3] it was 7.33%; in the experiment on Trypanosoma cruzi, 9.8%; in [4], -5.94%; in experiment [5] it was 9.07%. Also, the Percent Effect is -16% in the experiment listed under Homo sapiens, 6.92% in experiment [6], 14.6% in experiment [7] and -4.64% in experiment [8].

For the compound `CC(C)n1ccnc1CN1CCCN(C(=O)c2nccnc2N)CC1`, the Percent Effect in experiment [1] was -0.38%; in experiment [2] it was 7.69%; in experiment [3], -9.32%; in the experiment with Trypanosoma cruzi it was 1.97%; in experiment [4], 0%; in experiment [5], 18.3%. The Percent Effect in the experiment filed under Homo sapiens is 1.4%; in experiment [6], 9.09%; in [7], 22.9%; in experiment [8] it was -3.56%.

On to `NC(=O)NC(=O)CCN1CCCN(c2nccs2)CC1`, for which the Percent Effect was -0.41% in experiment [1]; 10.7% in experiment [2]; -0.94% in [3]; -4.02% in the experiment on Trypanosoma cruzi; 3.1% in experiment [4]; 9.41% in experiment [5]. Besides, the Percent Effect was 13.6% in the experiment listed under Homo sapiens, 7.89% in experiment [6], 10.3% in experiment [7] and -7.5% in [8].

With `CN(Cc1ccccc1)C(=O)c1nc(S(C)(=O)=O)n2ccccc12`, the Percent Effect is -7.02% in experiment [1]; -92.3% in experiment [2]; -5.33% in [3]; 9.67% in the experiment on Trypanosoma cruzi; -1.23% in experiment [4]; 1.96% in experiment [5]. Moreover, the Percent Effect in the experiment filed under Homo sapiens is 5.84%; in experiment [6] it was 1.44%; in experiment [7], 13.2%; in experiment [8] it was -7.37%.

In the case of `O=C1CC2(CCN(S(=O)(=O)c3cccs3)C2)CN1c1ccccc1` (stereo not given), the Percent Effect in experiment [1] was -4.36%; in [2], 9.09%; in [3], 0.409%; with Trypanosoma cruzi, -2.81%; in experiment [4], 3.65%; in experiment [5], 2.83%. The Percent Effect in the experiment filed under Homo sapiens is 8.75%; in experiment [6] it was -1.93%; in [7], -2.5%; in [8], -2.17%.
